Outcome and AC50 data for 39 molecules are collected here from PubChem BioAssay (EPA / NIEHS).

Several values for one entry are separate records, joined by “and”; a condition that tells them apart may be missing. Equal entries are not always repeated. Some structures have more than one record in an assay (separate samples or runs), and their calls can disagree. Activity calls are given as the source filed them. How the source made its calls: active means hit-call score of the fitted dose curve at least 0.9, where 1 is the maximum; inactive means score below 0.9.

The test in a line: BSK_SAg_Proliferation: Cell Proliferation Assessment in the BioMAP Diversity Plus: SAg Assay (AID 2283095). Particulars: primary human HUVEC with PBMC. How it is done:
BSK_SAg is a cell-based, multiplexed-readout assay that uses umbilical vein endothelium and peripheral blood mononuclear cells, a human vascular primary cell co-culture, with measurements taken at 24 hours after chemical dosing in a 96-well plate.BSK_SAg_Proliferation is an assay component in the BSK_SAg assay. It measures protein content, a form of viability reporter, as detected with absorbance signals by Sulforhodamine staining technology. Data from the assay component BSK_SAg_Proliferation was analyzed into 1 assay endpoint. This assay endpoint, BSK_SAg_Proliferation, was analyzed with bidirectional fitting relative to DMSO as the negative control and baseline of activity. Using a type of viability reporter, measures of total protein for gain or loss-of-signal activity can be used to understand the viability at the cellular-level. Furthermore, this assay endpoint can be referred to as a secondary readout, because this assay has produced multiple assay endpoints where this one serves a viability function. To generalize the intended target to other relatable targets, this assay endpoint is annotated to the cell cycle intended target family, where the subfamily is proliferation.
The levels of cell surface (or secreted, indicated by the prefix "s") biomarker endpoints were measured by ELISA. Overt cytotoxicity to cells in confluent adherent cultures (all systems other than the BT system) was assessed by measuring total protein levels using sulforhodamine B (SRB) staining in parallel cultures at the time of biomarker measurements, indicated as SRB endpoints. For proliferation assays for adherent cell types, individual cell types are cultured at sub-confluence and relative cell numbers quantified by SRB staining at time points optimized for each system (48 h: 3C and CASM3C systems; 72 h: BT and HDF3CGF systems; 96 h: SAg system). SRB was performed by staining cells with 0.1% SRB after fixation with 10% TCA and reading wells at 560 nm.Viability and proliferation of PBMC (T cells) was quantified by Alamar Blue reduction for the SAg and BT systems. For PBMC viability (referred to as PBMC Cytotoxicity within the assay endpoint names), cells were plated (75,000/well in a 96-well plate) and then chemical samples added for 1 h before addition of activators, SEB and TSST-1 (20 ng/mL final concentration each). Cells were incubated for 90 h. Then, Alamar Blue (20 uL/well) (Invitrogen, Cat DAL1100) was added for 6 h, and the plates were read with a fluorescence microplate reader at 546/580 nm (excitation/emission). For PBMC proliferation, cells were plated and activated as above but incubated for only 16 h prior to addition of Alamar Blue. Plates were read after 6 h.
On to `C#C[C@]1(O)CC[C@H]2[C@@H]3CCC4=Cc5oncc5C[C@]4(C)[C@H]3CC[C@@]21C`, for which the outcome was inactive.

`OC1OC[C@@H](O)[C@H](O)[C@H]1O` (stereo not given in full): the result was inactive.

Consider `O=C(O)c1cn(-c2ccc(F)cc2)c2cc(N3CCNCC3)c(F)cc2c1=O`, for which the result was inactive.

In the case of `O=C=NC1CCC(CC2CCC(N=C=O)CC2)CC1` (stereo not given), the AC50 was 33.5 µM (active).

With `COc1cc(C=O)ccc1OC(=O)C(C)C`, the outcome was inactive.

Regarding `CN(CCOc1ccc(CC2SC(=O)NC2=O)cc1)c1ccccn1` (stereo not given), the AC50 is 20 µM (active).

With `CC(C)(COC(=O)c1ccccc1)COC(=O)c1ccccc1`, the AC50 was 20 µM (active).

In the case of `CC[Si](OC(C)=O)(OC(C)=O)OC(C)=O`, the outcome was inactive.

For the molecule `Cc1ccc(Nc2ccc(O)c3c2C(=O)c2ccccc2C3=O)cc1`, the outcome was inactive.

Regarding `CC(=O)[C@H]1CC[C@H]2[C@@H]3CC=C4C[C@@H](O)CC[C@]4(C)[C@H]3CC[C@]12C`, the outcome was inactive.

Take `Nc1cc([N+](=O)[O-])ccc1Cl`: the outcome was inactive.

As to `Nc1cc([N+](=O)[O-])ccc1O`, the result was inactive.

Regarding `c1ccc2sc(SN(C3CCCCC3)C3CCCCC3)nc2c1`, the AC50 was 11.4 µM (active).

As to `C=C(C)C(=O)O[C@H]1C[C@@H]2CC[C@@]1(C)C2(C)C`, the AC50 was 30.7 µM (active).

For `CCC(=O)OCc1ccccc1`, the outcome was inactive.

For `O=P(c1ccccc1)(c1ccccc1)c1ccccc1`, the outcome was inactive.

Regarding `CCn1c2ccccc2c2cc(N)ccc21`, the outcome was inactive.

With `O=C1OC2(c3cc(Br)c(O)c(Br)c3Oc3c2cc(Br)c(O)c3Br)c2c(Cl)c(Cl)c(Cl)c(Cl)c21`, the AC50 is 21.3 µM (active).

As for `C[C@H]1C[C@@H]2[C@H]([C@@H](O)C[C@@]3(C)[C@H]2CC[C@]3(O)C(=O)CO)[C@@]2(C)C=CC(=O)C=C12`, the AC50 is 2.49 µM (active) and 6.67 µM (active).

`CC(=O)O[C@]1(C(C)=O)CC[C@H]2[C@@H]3C[C@H](C)C4=CC(=O)CC[C@]4(C)[C@H]3CC[C@@]21C`: the result was inactive.

For the molecule `CC1COc2ccccc2N1C(=O)C(Cl)Cl` (stereo not given), the outcome was inactive.

Consider `CCCCC(CC)COC(=O)/C=C\C(=O)OCC(CC)CCCC` (stereo not given), for which the AC50 was 20 µM (active).

For the molecule `CC(C)c1ccc(C(C)C)cc1`, the outcome was inactive.

As for `C=CCOC(=O)CCC1CCCCC1`, the outcome was inactive.

In the case of `OC[C@H]1O[C@H](O[C@]2(CCl)O[C@H](CCl)[C@@H](O)[C@@H]2O)[C@H](O)[C@@H](O)[C@H]1Cl`, the outcome was inactive.

Regarding `O=C(O)C[C@H](O)C[C@H](O)/C=C/c1c(C2CC2)nc2ccccc2c1-c1ccc(F)cc1`, the AC50 is 0.756 µM (active).

Turning to `CC(C)Oc1ccccc1O`, the outcome was inactive.

Turning to `COC(=O)c1ccc(C)cc1`, the result was inactive.

Take `CCCCCCCCC=O`: the outcome was inactive.

For the molecule `O=C(O)c1cn(C2CC2)c2cc(N3CCNCC3)c(F)cc2c1=O`, the outcome was inactive.

For `CCCCCCCCCCCCCCCCCC(=O)OCC(CC)CCCC` (stereo not given), the result was inactive.

Regarding `CC(=O)OCCC(C)CC(C)(C)C` (stereo not given), the AC50 was 1.85 µM (active) and the outcome was inactive.

Regarding `CCCCCCCCCC=O`, the outcome was inactive.

In the case of `CCc1c(C)cc(N)c(CC)c1N`, the outcome was inactive.

On to `CC(=O)/C=C/C1=C(C)CCCC1(C)C`, for which the outcome was inactive.

As to `CNC[C@H](O)c1cccc(O)c1`, the result was inactive.

Take `O=C(O)c1ccc([N+](=O)[O-])cc1`: the result was inactive.

In the case of `BrC1CCC(Br)C(Br)CCC(Br)C(Br)CCC1Br` (stereo not given), the AC50 is 4.63 µM (active).

With `CCCCC(CC)COCCC#N` (stereo not given), the outcome was inactive.

One may read the AC50 as the midpoint of the concentration-response curve, whichever way the signal moves.
